Only a selection was taken, and hits are over-represented in it overall.
TbPYK inhibitor – blocks Trypanosoma brucei pyruvate kinase; Q57TT1; TbPYK enzyme, Kinase-Glo Plus ATP luminescence, 45 min; Potency, µM (top dose mostly 76.8 µM), without a hit: at the highest dose activity, negative = inhibition, usual class: inhibitors; 410,000 compounds, 0.12% hits; note: potency is the fitted concentration of half-maximal effect; % is set by controls: 0 for no effect and ±100 for the full control effect; nearly all actives have a fitted effect of over 50% in size
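Activity of T. brucei pyruvate kinase was followed by Kinase-Glo Plus luminescence after the enzyme reacted 45 min at room temperature with 130 uM ADP (final) and substrate. Test compounds were added before ADP at multiple concentrations.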
LmPK inhibitor – inhibitors of Leishmania mexicana pyruvate kinase; Q27686; purified LmPK, Kinase-Glo ATP luminescence, 1 h; Potency, µM (top dose mostly 57.5 µM), inactives show at the top dose activity change, negative = inhibition, usual class: inhibitors; 290,000 compounds, 0.37% hits; AID 1721; note: potency is the fitted concentration of half-maximal effect; % is set by controls: 0 for no effect and ±100 for the full control effect
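Kinase-Glo luminescence read after 1 h RT reaction of 0.1 nM LmPK with 0.5 mM PEP and 0.1 mM ADP. Activity scaled between uninhibited and enzyme-free controls.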
CHX counter – affects cycloheximide protein synthesis inhibition readout, counter-screen; cell reporter, cycloheximide protein synthesis inhibition counterscreen; max response, %; 300,000 compounds, 12% hits; AID 2314; in the data active = max response mostly above about 13%, no sharp cut-off; inactive = mostly below about 14%; note: read at 38.3 µM for the half of the compounds with a filed dose; 0% is about no effect
FBPA Giardia inh – inhibitors of Giardia lamblia fructose-1,6-bisphosphate aldolase. purified Giardia FBPA. 290,000 compounds, 0.71% hits. A8B2U2. Potency, µM (titrated, usually from 59.6 µM), inactives show top-dose activity, negative = inhibition, most hits filed as inhibitors; note: potency is the fitted concentration of half-maximal effect; % is set by controls: 0 for no effect and ±100 for the full control effect; nearly all actives have a fitted effect of over 55% in size
Target sequence (A8B2U2 whole entry, looked up): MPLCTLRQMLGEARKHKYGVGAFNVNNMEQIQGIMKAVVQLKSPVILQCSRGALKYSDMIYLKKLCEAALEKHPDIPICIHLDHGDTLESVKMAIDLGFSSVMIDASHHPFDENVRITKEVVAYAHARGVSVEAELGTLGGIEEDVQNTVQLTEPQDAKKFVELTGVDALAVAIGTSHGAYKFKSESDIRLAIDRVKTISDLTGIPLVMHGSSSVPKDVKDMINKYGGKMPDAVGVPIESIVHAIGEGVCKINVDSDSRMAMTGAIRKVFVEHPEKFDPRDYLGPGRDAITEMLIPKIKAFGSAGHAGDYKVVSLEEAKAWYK
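40 nM FBPA preincubated 10 min at RT with compound (up to 57.5 uM final), then substrate plus GAPDH/TPI/NAD/arsenate coupling and diaphorase/resazurin added. Fluorescence read after 20 min at RT, 525/598 nm.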
Sm TGR inh – inhibitors of Schistosoma mansoni thioredoxin glutathione reductase; Q962Y6; purified TGR, DTNB reduction, TNB absorbance 405 nm; Potency, µM (doses to about 114 µM), for the others: at the top dose activity change, negative = inhibition, most hits filed as inhibitors; 360,000 compounds, 3% hits; AID 485364; note: potency is the fitted concentration of half-maximal effect; % is set by controls: 0 for no effect and ±100 for the full control effect; nearly all actives have a fitted effect of over 60% in size
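TGR 20 nM + NADPH 100 uM (dispensed conc.), cpd preinc 15 min RT; start with NADPH (500 uM addition) then DTNB (15 mM addition). Kinetic TNB absorbance, 405 nm filter. Four-parameter Hill fit across titration.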
Shiga inhibitor – inhibitors of Shiga toxin in Vero cells | 290,000 compounds, 9.2% hits | inhibition, % at 38.7 µM | Vero cells, Shiga toxin protein synthesis inhibition reporter; in the data active = inhibition mostly above about 28%, no sharp cut-off; inactive = mostly below about 43%; note: 0% is about no effect
* hit, by the source's call; ? = inconclusive; nt = no result shown. Unless noted, calls come from the whole dose curve; as a rule, active = well fitted curve in the direction sought with a large enough effect; inconclusive = small, poorly fitted or top-dose-only effect, or another doubt; inactive = no such curve, though single readings can be large; an effect the other way counts as inactive or inconclusive.

SMILES	TbPYK inhibitor	LmPK inhibitor	CHX counter	FBPA Giardia inh	Sm TGR inh	Shiga inhibitor
CCOc1ccc(OCc2ccc(C(=O)Nc3cc(OC)c(OC)c(OC)c3)o2)cc1	-1.3%	nt	nt	nt	0.1%	nt
CCCCc1nc2cc(C(=O)NCc3cn(C)nc3C)ccc2o1	1.6%	-9.0%	-8.0	nt	-20.2%	-12.8
O=C(CSc1nnnn1-c1ccccc1)c1ccco1	-3.1%	-0.3%	35.6*	-3.0%	?	26.9
CCC(C)c1ccc(NC(=S)NCc2cccs2)cc1 (centres undefined)	-19.3%	1.5%	22.8*	0.9%	3.4%	76.5*
COc1ccc(N=Nc2[nH]c3ccc(C)cc3c2O)cc1	-17.2%	-0.7%	22.4*	-13.3%	-16.6%	35.0*
O=C(Nc1ccc2c(c1)OCCO2)c1ccc(Cl)cc1	-6.8%	-4.1%	28.1*	-7.7%	-9.7%	41.6
CCOC(=O)c1cc2occc2n1CC(=O)Nc1ccc(OC)cc1OC	9.8%	2.9%	14.8	-4.0%	20µM*	-4.0
COc1cc(C(=O)NNC(=O)c2nn(C)c(=O)c3ccccc23)cc(OC)c1OC	-1.0%	nt	nt	nt	nt	nt
Cc1ccc2oc(-c3cccc(NC(=O)c4ccc(N5CCC(C)CC5)c([N+](=O)[O-])c4)c3)nc2c1	-2.4%	nt	nt	nt	-4.2%	nt
Cc1cc(Br)cn2c(Cc3ccsc3)c(-c3ccc(Cl)cc3)nc12	3.0%	nt	nt	nt	nt	nt
C/C(=N\NC(=O)c1cc(C(C)C)[nH]n1)c1ccco1	-13.1%	?	66.7*	0.3%	-1.9%	138.3*
CCN(CC)c1ccc(NC(=O)COc2ccccc2C#N)cc1S(=O)(=O)Nc1ccc(OC)cc1	-12.8%	3.6%	10.1	-2.6%	-10.1%	44.0*
CC1=NN(c2ccccc2)C(=O)C1C=Nc1ccccc1O (centres undefined)	-5.0%	-1.0%	14.3	-0.4%	14.8%	27.4*
CCN(CC)C(=O)Nc1cnc2ccccc2c1	-10.8%	-1.0%	17.8*	0.2%	0.1%	48.4
CN(C)S(=O)(=O)c1ccc(C(=O)Nc2nc3ccccc3[nH]2)cc1	-3.4%	3.2%	36.4*	-26.6%	-1.6%	79.9*
Cc1cc(S(=O)(=O)NCC(c2ccco2)S(=O)(=O)c2cccs2)ccc1F (centres undefined)	3.1%	nt	nt	nt	?	nt
O=S1(=O)CC(N2CCSCC2)CN1Cc1cn(Cc2ccc(C(F)(F)F)cc2)nn1 (centres undefined)	-2.0%	nt	nt	nt	nt	nt
Brc1ccc(N=Cc2ccccn2)cc1	-3.6%	-1.2%	22.1*	-1.9%	0.0%	54.4*
CCc1c(C)nc(SCC(=O)c2ccc(C)c(C)c2)[nH]c1=O	-7.1%	2.6%	19.4*	-7.0%	-16.9%	43.9
CCOC(=O)C1CCN(C(=O)Cn2c(=O)cc(C)c3c(C)nn(C)c32)CC1	2.8%	nt	nt	nt	2.0%	nt
Cc1ccc(N(C)/N=C/c2ccc(Cl)cc2Cl)nn1	-1.5%	0.0%	16.3*	5.6%	1.3%	16.0
COc1ccc(CCNC(=O)c2ccc(-c3ccc([N+](=O)[O-])cc3)o2)cc1OC	-5.4%	-2.1%	1.4	-3.4%	39.8µM*	9.4
Nn1c(SCc2c(F)cccc2F)nnc1-c1ccccn1	-0.6%	-11.8%	31.6*	2.2%	15.6%	90.4*
Cc1csc(NC(=O)c2ccc(OCC3CCCO3)cc2)n1 (centres undefined)	-8.3%	-7.2%	14.3*	-11.3%	5.7%	39.5
CC(NC(=O)c1ccccc1NC(=O)c1nsc2ccccc12)c1ccccc1 (centres undefined)	3.9%	nt	nt	nt	3.5%	nt
SMILES	TbPYK inhibitor	LmPK inhibitor	CHX counter	FBPA Giardia inh	Sm TGR inh	Shiga inhibitor
CCn1nnc(NC(=O)c2cccnc2)n1	4.7%	-0.7%	-1.0	-2.0%	-30.1%	4.6
CC(=O)Nc1sc2c(c1C#N)CCCCC2	-21.6%	-3.4%	18.3*	2.0%	-12.3%	21.1
CC(=O)c1c(C)[nH]c(C(=O)NNC(=O)c2ccc(Br)cc2)c1C	0.0%	nt	nt	nt	nt	nt
COc1ccccc1C(=O)OCC(=O)Nc1ccc(Cl)cn1	1.9%	-0.5%	27.3*	-1.0%	2.5%	15.3
N#Cc1c(NC(=O)c2ccccc2)sc2c1CCCCC2	-2.1%	-8.3%	48.2*	-0.2%	-3.8%	54.9*
CCOC(=O)N1CCN(C(=O)c2cc(COc3c(F)cccc3F)on2)CC1	-10.1%	-5.6%	73.7*	5.6%	0.8%	129.2*
Cc1ccc(-n2ncc3c(NCCc4ccccc4)ncnc32)cc1Cl	0.3%	nt	nt	nt	5.1%	nt
COc1ccc(N2C(N)=C(C#N)C(c3cc(CN4CCOCC4)cs3)C3=C2CCCC3=O)cc1 (centres undefined)	-4.9%	nt	nt	nt	-13.0%	nt
COc1ccc(C)cc1NC(=O)c1cnc2scc(C)n2c1=O	2.4%	5.8%	-1.9	4.9%	-1.4%	-0.4
CCOC(=O)[C@@H]1[C@H]2COc3ccccc3[C@@H]2N2C(=O)N(c3ccc(C)cc3)C(=O)[C@]12C	6.0%	-8.2%	-3.0	-3.6%	2.3%	-1.3
COc1ccc2[nH]cc(CCNc3ccnc(-c4cccc(NS(C)(=O)=O)c4)n3)c2c1	nt	nt	nt	-20.4%	nt	nt
O=C(N/N=C\c1ccco1)c1cncc(Br)c1	nt	0.0%	2.7	-25.9%	0.4%	-37.5
O=C(Nc1ccc2nn(-c3ccccc3)nc2c1)c1cc2ccccc2o1	1.6%	nt	nt	nt	-15.6%	nt
CN(Cc1nc2ccccc2n1C)S(=O)(=O)c1ccc(F)cc1	-2.9%	-1.3%	16.0*	-0.2%	-0.4%	26.4
CCCCn1c(=O)n(-c2ccc(Br)cc2F)c(=O)c2c3c(sc21)CN(C(C)=O)CC3	0.6%	nt	nt	nt	4.7%	nt
Cc1ccc(-n2c(C)cc(C(=O)COC(=O)c3c(C)noc3C)c2C)cc1	2.6%	-13.1%	39.3*	-14.3%	1.8%	103.7*
COc1ccc(S(=O)(=O)Cc2ccc(C(=O)NCc3cccnc3)o2)cc1	-3.6%	6.4%	1.0	-10.0%	35.5µM*	10.4
CCOC(=O)C1CCN(C(=O)/C=C/c2ccc(OC)cc2)CC1	-4.0%	-4.4%	42.5*	5.1%	4.0%	71.3*
Cc1ccccc1NC(=O)C1COc2ccccc2O1 (centres undefined)	-0.9%	1.8%	0.4	4.6%	7.6%	nt
CC(Sc1nnc(Cc2cccs2)n1C1CCCCC1)C(=O)N1CCc2ccccc21 (centres undefined)	-10.5%	4.0%	1.1	-4.3%	-3.2%	-9.9
CCC(C)NS(=O)(=O)c1ccc(NC(=O)CNCc2cccs2)cc1 (centres undefined)	-3.5%	nt	nt	nt	nt	nt
Cn1c(O)c(C(=Nc2ccccc2)SCc2ccc(Cl)cc2)c(=O)n(C)c1=O	-18.7%	-6.0%	1.8	?	20µM*	26.2
Cn1nccc1C(=O)Nc1ccc2c(c1)OCCO2	-23.9%	15.8µM*	43.4*	-5.6%	4.2%	96.5*
Cc1ccn2cc(CSc3ccccc3N)nc2c1	-7.7%	4.5%	46.1*	0.8%	-29.8%	105.0*
CC(C)(C)OC(=O)C(Br)CCBr (centres undefined)	nt	nt	-7.7	-9.4%	nt	-15.4
CCOC(=O)c1cc(OC(=O)c2ccccc2OC)n(-c2ccccc2)n1	-8.0%	11.5%	-0.5	-3.0%	35.5µM*	-10.6
O=C(Cn1ncc2c(Cl)cccc21)NCc1cccc(Cl)c1	0.7%	nt	nt	nt	7.5%	nt

Assay outcomes: PubChem, National Center for Advancing Translational Sciences (NCATS)
